Experimental data: PubChem BioAssay
The source made the active and inactive calls.

Tests used:
[1] = system: Plasmodium falciparum Sir2 (PF13_0152, Sir2A); assay: Plasmodium falciparum Sir2A binding compounds – biochemical, small-molecule microarray, 635 nm fluorescence, primary screen (AID 1098); settings: fluorescence 635 nm, higher = more signal;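 further: score merges spot fluorescence intensity with its signal-to-noise ratio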
[2] = probe aDKK1 binding to arrayed compounds – biochemical, biotinylated probe, 635/667 nm fluorescence, primary screen (AID 1099); settings: small-molecule microarray, higher = more signal;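 further: score merges 667nm spot fluorescence with signal to noise across triplicate slides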
[3] = probe aCHRDL2 binding to arrayed compounds – biochemical, biotinylated probe, 635/667 nm fluorescence, primary screen (AID 1100); settings: small-molecule microarray, higher = more signal
[4] = change in splice reporter luminescence, either direction, cell-based, HEK293, spliceosome inhibition project, primary screen (AID 1101); settings: HEK293 splicing luciferase reporter, 24 h, higher = more signal, called active from +8 up or from −8 down;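 further: HEK293 cells carrying a splicing-competent luciferase reporter gene; test concentration not given here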
[5] = target: Fibroblast growth factor 10 (Homo sapiens) (UniProt O15520); assay: compounds binding fibroblast growth factor 10 – biochemical, small-molecule microarray, 635 nm fluorescence, primary screen (AID 1102); settings: FGF10 binding, fluorescence 635 nm, higher = more signal
[6] = system: glycogen synthase kinase-3 (GSK3A per assay name; protocol says GSK3B); assay: compounds binding glycogen synthase kinase-3 – biochemical, small-molecule microarray, 635 nm fluorescence, GSK3A, primary screen (AID 1103); settings: fluorescence 635 nm, higher = more signal; further: the record names both GSK3A and GSK3B
[7] = target: Epidermal growth factor receptor (Homo sapiens) (UniProt P00533); assay: compounds binding epidermal growth factor receptor – biochemical, small-molecule microarray, 635 nm fluorescence, primary screen (AID 1104); settings: EGFR binding, higher = more signal;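 further: score merges 667 nm emission intensity with spot signal to noise over triplicate slides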
[8] = target: Follistatin-related protein 3 (Homo sapiens) (UniProt O95633); assay: compounds binding follistatin-related protein 3 – biochemical, small-molecule microarray, 635 nm fluorescence, primary screen (AID 1105); settings: FSTL3 binding, higher = more signal;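 further: score merges emission near 667 nm and signal to noise per printed spot across three slides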
[9] = target: Dickkopf-related protein 1 (Homo sapiens) (UniProt O94907); assay: small molecules binding DKK1 protein – biochemical, small-molecule microarray, 635 nm fluorescence scan, primary screen (AID 1106); settings: higher = more signal;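 further: score merges emission near 667 nm with signal to noise over three replicate slides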
[10] = system: Inhibin beta A chain (activin A); assay: small molecules binding activin A – biochemical, small-molecule microarray, 635 nm fluorescence scan, primary screen (AID 1107); settings: INHBA, higher = more signal;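 further: mouse activin A protein probed at 4.33 µg/mL on printed slides; score merges bound-protein fluorescence near 667 nm with spot signal-to-noise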
[11] = system: Human papillomavirus type 1a protein E7 (residues 44-93); assay: small molecules binding HPV E7 44-93 – biochemical, small-molecule microarray, residues 44-93, 635 nm fluorescence, primary screen (AID 1108); settings: fluorescence 635 nm, higher = more signal;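 further: E7 fragment applied at 1 µg/mL in TBST for 1 h at 4 C; score combines spot fluorescence with its signal to noise ratio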
[12] = hepatitis C replication reporter changes, two-sided – Huh7 cells, luciferase reporter, HCV replication inhibitor project, primary screen (AID 1109); settings: Huh7 HCV replicon luciferase reporter, 48 h; higher = more signal;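 further: huh7 hepatoma cells harbouring a luciferase neomycin HCV replicon reporter; luciferase luminescence as measure of HCV replicon replication; test concentration not given here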
[13] = target: Left-right determination factor 2 (Homo sapiens) (UniProt O00292); assay: small molecules binding LEFTY2 protein – biochemical, small-molecule microarray, 635 nm fluorescence scan, primary screen (AID 1110); settings: higher = more signal
[14] = target: Calmodulin-1 (Homo sapiens) (UniProt P0DP23); assay: small molecules binding calmodulin-1 with EGTA – biochemical, small-molecule microarray, Cy5-labelled CALM1, profiling panel (AID 1111); settings: Cy5-CALM1 binding fluorescence, higher = more signal;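 further: labelled calmodulin applied in Tris saline Tween buffer holding calcium plus EGTA and DTT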
[15] = target: Calmodulin-1 (Homo sapiens) (UniProt P0DP23); assay: small molecules binding Ca-loaded calmodulin-1 – biochemical, small-molecule microarray, Cy5-labelled CALM1, plus calcium, artefact control for SMM control-protein annotation, profiling panel (AID 1112); settings: Cy5-CALM1 binding fluorescence, higher = more signal;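 further: score merges spot fluorescence with signal to noise from triplicate slides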
[16] = probe aWnt5a binding to arrayed compounds – biochemical, biotinylated probe, 635/667 nm fluorescence, primary screen (AID 1113); settings: small-molecule microarray, higher = more signal;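 further: score merges 667 nm fluorescence intensity with signal-to-noise per printed feature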
[17] = probe aShh binding to arrayed compounds – biochemical, biotinylated probe, 635/667 nm fluorescence, primary screen (AID 1114); settings: small-molecule microarray, higher = more signal;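 further: probe is biotin-labelled aShh protein from a stem cell growth factor screen; measures binding of labelled protein to compounds printed on the slide; score merges feature fluorescence at 667 nm with signal-to-noise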
[18] = probe aNog binding to arrayed compounds – biochemical, biotinylated probe, 635/667 nm fluorescence, primary screen (AID 1115); settings: small-molecule microarray, higher = more signal;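 further: probe is biotinylated aNog protein used at 0.15 µg/mL for 1 h at 4 C; z-score combines 667 nm fluorescence of each spot with its signal to noise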
[19] = target: Torsin-1A-interacting protein 1 (Homo sapiens) (UniProt Q5JTV8); assay: compound microarray binding of lysate hLAP1 – cell lysate, small-molecule microarray, COS7 lysate, 635/667 nm fluorescence, primary screen (AID 1116); settings: 635 nm fluorescence, higher = more signal
[20] = target: Alpha-bungarotoxin (Bungarus multicinctus) (UniProt P60615); assay: compounds binding labelled alpha-BTX control protein – biochemical, small-molecule microarray, Alexa647 label, 635/667 nm fluorescence, artefact control for SMM control protein annotation, profiling panel (AID 1117); settings: alpha-BTX-A647 binding fluorescence, higher = more signal
Sequence of Alpha-bungarotoxin (Bungarus multicinctus) (P60615 whole entry, looked up): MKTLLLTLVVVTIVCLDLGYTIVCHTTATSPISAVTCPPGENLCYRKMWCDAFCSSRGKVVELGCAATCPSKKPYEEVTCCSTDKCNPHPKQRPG

Sequence of Follistatin-related protein 3 (Homo sapiens) (O95633 whole entry, looked up): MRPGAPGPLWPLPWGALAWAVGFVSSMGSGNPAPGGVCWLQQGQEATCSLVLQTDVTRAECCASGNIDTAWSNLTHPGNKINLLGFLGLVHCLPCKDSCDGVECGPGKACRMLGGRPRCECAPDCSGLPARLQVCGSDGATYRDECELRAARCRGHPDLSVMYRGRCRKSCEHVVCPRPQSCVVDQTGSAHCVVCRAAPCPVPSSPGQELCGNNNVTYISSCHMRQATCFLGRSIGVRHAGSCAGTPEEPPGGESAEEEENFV
Sequence of Epidermal growth factor receptor (Homo sapiens) (P00533 whole entry, looked up): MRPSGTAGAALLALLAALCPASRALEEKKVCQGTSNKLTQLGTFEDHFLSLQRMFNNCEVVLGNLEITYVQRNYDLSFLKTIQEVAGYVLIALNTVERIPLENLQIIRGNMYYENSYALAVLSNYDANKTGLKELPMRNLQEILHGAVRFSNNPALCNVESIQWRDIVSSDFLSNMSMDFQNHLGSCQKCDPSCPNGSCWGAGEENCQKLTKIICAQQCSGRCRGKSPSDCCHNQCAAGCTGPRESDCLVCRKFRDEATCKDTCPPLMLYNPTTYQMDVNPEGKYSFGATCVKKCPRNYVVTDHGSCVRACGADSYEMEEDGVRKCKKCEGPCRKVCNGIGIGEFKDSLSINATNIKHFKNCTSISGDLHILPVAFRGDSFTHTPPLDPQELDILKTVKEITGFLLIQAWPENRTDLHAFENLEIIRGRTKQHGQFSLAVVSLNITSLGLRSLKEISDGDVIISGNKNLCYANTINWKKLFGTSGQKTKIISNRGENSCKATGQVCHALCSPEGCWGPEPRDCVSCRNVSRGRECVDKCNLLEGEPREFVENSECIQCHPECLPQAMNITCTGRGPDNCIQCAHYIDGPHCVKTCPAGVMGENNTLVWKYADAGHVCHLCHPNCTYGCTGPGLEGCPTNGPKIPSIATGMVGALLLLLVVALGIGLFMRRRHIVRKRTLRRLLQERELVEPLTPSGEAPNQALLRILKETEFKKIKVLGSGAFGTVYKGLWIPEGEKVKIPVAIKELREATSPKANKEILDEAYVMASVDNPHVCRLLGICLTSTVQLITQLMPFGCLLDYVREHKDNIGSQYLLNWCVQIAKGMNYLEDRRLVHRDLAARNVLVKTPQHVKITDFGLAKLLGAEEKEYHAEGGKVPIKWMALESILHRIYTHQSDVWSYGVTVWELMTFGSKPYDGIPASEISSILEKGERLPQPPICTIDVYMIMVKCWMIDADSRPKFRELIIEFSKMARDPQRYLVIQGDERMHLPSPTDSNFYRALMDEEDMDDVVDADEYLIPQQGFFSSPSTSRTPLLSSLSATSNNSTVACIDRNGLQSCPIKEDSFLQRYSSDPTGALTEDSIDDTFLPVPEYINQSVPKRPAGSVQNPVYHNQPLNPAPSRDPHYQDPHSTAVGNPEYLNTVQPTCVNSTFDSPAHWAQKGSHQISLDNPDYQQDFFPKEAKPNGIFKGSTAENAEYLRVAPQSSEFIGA
Sequence of Torsin-1A-interacting protein 1 (Homo sapiens) (Q5JTV8 whole entry, looked up): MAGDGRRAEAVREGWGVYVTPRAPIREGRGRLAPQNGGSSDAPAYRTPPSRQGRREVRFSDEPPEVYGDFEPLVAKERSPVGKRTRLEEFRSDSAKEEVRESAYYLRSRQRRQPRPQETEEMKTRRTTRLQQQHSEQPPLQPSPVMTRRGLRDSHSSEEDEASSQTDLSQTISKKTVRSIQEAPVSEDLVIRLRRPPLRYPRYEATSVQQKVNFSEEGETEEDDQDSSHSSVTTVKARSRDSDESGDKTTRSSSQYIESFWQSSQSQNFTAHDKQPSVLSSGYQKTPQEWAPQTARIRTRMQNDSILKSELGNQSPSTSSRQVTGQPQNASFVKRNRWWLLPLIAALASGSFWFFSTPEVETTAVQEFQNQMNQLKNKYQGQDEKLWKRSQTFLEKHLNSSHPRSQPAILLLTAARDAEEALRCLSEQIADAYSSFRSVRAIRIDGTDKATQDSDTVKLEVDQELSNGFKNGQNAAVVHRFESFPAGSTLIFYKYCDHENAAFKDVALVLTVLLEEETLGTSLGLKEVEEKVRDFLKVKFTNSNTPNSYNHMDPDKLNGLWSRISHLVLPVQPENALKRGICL
Sequence of Fibroblast growth factor 10 (Homo sapiens) (O15520 whole entry, looked up): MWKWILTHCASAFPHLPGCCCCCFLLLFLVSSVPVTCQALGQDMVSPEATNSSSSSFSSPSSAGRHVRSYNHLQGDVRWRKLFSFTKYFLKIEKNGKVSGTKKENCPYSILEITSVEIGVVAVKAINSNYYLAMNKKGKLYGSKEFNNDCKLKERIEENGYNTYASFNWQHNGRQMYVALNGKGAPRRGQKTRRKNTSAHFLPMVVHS
Sequence of Dickkopf-related protein 1 (Homo sapiens) (O94907 whole entry, looked up): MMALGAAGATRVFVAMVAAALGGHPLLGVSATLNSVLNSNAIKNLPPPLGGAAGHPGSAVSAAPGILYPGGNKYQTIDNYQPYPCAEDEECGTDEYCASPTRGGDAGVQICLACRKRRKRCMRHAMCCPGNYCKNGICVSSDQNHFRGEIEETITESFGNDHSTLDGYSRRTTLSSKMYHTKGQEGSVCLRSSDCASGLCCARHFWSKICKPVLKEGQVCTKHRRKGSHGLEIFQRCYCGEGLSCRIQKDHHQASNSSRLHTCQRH
Sequence of Left-right determination factor 2 (Homo sapiens) (O00292 whole entry, looked up): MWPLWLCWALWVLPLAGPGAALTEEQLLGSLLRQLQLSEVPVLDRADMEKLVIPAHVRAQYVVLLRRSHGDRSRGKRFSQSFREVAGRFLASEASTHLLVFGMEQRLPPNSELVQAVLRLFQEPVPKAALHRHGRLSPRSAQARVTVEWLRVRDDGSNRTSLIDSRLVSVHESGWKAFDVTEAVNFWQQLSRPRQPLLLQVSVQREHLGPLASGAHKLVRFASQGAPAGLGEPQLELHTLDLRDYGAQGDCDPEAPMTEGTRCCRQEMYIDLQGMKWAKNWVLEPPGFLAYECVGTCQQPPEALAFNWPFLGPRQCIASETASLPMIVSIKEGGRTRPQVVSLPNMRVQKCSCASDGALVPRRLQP

Structure (SMILES) | composite z-score [1] | composite z-score [2] | composite z-score [3] | z-score [4] | composite z-score [5] | composite z-score [6] | composite z-score [7] | composite z-score [8] | composite z-score [9] | composite z-score [10] | composite z-score [11] | z-score [12] | composite z-score [13] | composite z-score [14] | composite z-score [15] | composite z-score [16] | composite z-score [17] | composite z-score [18] | composite z-score [19] | composite z-score [20]
C=CCC(OC(C)=O)[C@@H]1[C@@H](N(Cc2ccc(-c3cccc(C(F)(F)F)c3)o2)C(=O)Cc2ccc(F)cc2)c2cc(OCCCO)ccc2N1C(=O)Cc1ccc2ccccc2c1 (stereo not given in full) | -0.595 | -0.341 | 0.228 | 0.705 (inactive) | -0.195 | -1.79 | -0.676 | -0.511 | -0.286 | 1.12 | -0.97 | 0.022 | -0.511 | -0.599 | 0.218 | -0.0684 | 0.0684 | -0.352 | -0.016 | -0.772
O=C1O[C@H](c2ccccc2)[C@H](c2ccccc2)N2[C@H]1[C@@H](C(=O)N1CCN(c3ncccn3)CC1)[C@]1(C(=O)Nc3ccc(C#CCCO)cc31)[C@H]2c1ccc(O)cc1 | 0.772 | -0.238 | 0.422 | -0.057 (inactive) | 1.06 | -0.906 | 0.397 | 0.0936 | 0.359 | -0.0667 | 1.08 | -1.38 | -0.379 | 0.562 | 0.323 | 0.0215 | 0.0684 | -0.0927 | 0.516 | 1.55
COC(=O)[C@@]1(Cc2ccc(OC)cc2)[C@H]2c3cc(C(=O)N4CCCC4)n(Cc4c(CO)[nH]cc(C)c4=O)c3C[C@H]2CN1C(=O)c1ccccc1 | 0.488 | 2.01 | 1.13 | -1.14 (inactive) | 0.404 | 0.237 | -0.0221 | 0.158 | -0.59 | 1.02 | -0.78 | -1.4 | -0.181 | 2.05 | 0.593 | 0.0328 | -0.156 | 0.947 | 2.32 | 0.12
CC(=O)NCCCC[C@@H]1NC(=O)[C@H]2C[C@@H](C(=O)NCCCCCCNC(=O)CS)[C@@H](c3cccc(OCCO)c3)N2C1=O | 1.72 | -0.11 | 0.642 | -0.662 (inactive) | 0.816 | 1.15 | -0.316 | 0.225 | 0.363 | 0.339 | 1.05 | -0.199 | -0.0449 | 0.83 | 0.395 | 0.127 | 0.0444 | -0.0926 | 2.1 | 0.298
CC(C)NC(=O)[C@@]1(C)c2ccccc2C(=O)N(Cc2ccccc2)[C@H]1c1ccc(CO)cc1 | 1.7 | -0.152 | 0.424 | -0.44 (inactive) | -1.2 | -0.0543 | -0.921 | -0.394 | -0.0744 | -1.14 | 0.864 | -0.957 | -1.47 | -0.155 | -0.672 | -0.0819 | -0.209 | -0.45 | -0.922 | 0.386
C[C@@H]1ON(c2ccccc2)[C@H](c2ccccc2)[C@H]1C(=O)O | -0.344 | -0.158 | -0.269 | 0.221 (inactive) | 0.777 | 0.362 | -0.436 | -0.213 | 0.796 | -0.367 | -0.429 | 0.387 | 0.25 | 0.0717 | -0.124 | 0.0377 | -0.2 | 0.618 | 0.109 | 0.167
[N-]=[N+]=NCc1ccccc1[C@@H]1OC(c2ccc(OCCCO)cc2)=N[C@]1(Cc1ccccc1N=[N+]=[N-])C(=O)O | 1.45 | 1.35 | 1.11 | -1.48 (inactive) | 1.15 | 1.26 | 0.268 | 1.03 | -0.075 | 0.848 | 0.98 | -0.909 | -0.0061 | 1.4 | 0.774 | 0.496 | 0.541 | 1.7 | 0.697 | 1.55
O=C1O[C@H](Cc2ccccc2)[C@@H]2[C@H]3C=CCCC=C3CN2[C@H]1Cc1ccc(O)cc1 | 0.968 | -0.271 | -0.0179 | 0.192 (inactive) | -0.36 | -1.16 | -0.317 | -0.17 | -0.0128 | 0.991 | -1.94 | -1.7 | -0.543 | -0.342 | -0.593 | -0.0991 | 0.207 | 0.0222 | -0.0081 | -0.224
CC(C)NC(=O)[C@@]1(c2ccc([N+](=O)[O-])cc2)CC(=O)N(CC23CC4CC(CC(C4)C2)C3)[C@@H]1c1ccc(CO)cc1 | 1.4 | 0.998 | 0.931 | -0.279 (inactive) | 0.911 | 1.34 | 0.396 | 1.45 | 1.3 | 0.64 | 0.939 | -2.7 | 1.03 | 1.03 | -0.0022 | 0.289 | 0.321 | 1.85 | 1.52 | 1.37
[N-]=[N+]=Nc1ccccc1C[C@]1(C(=O)N2CCOCC2)N=C(c2ccc(OCCCO)cc2)O[C@H]1c1ccccc1N=[N+]=[N-] | 1.53 | 0.651 | 0.915 | -0.591 (inactive) | 1.41 | 1.31 | 0.857 | 1.47 | 1.42 | 1.3 | 1.29 | -2.23 | 1.22 | 1.5 | -0.388 | 0.145 | 0.275 | -0.626 | 1.9 | 1.84
O=C1O[C@@H](c2ccccc2)[C@@H](c2ccccc2)N2[C@@H](c3ccccc3OCCO)[C@]3(C(=O)Nc4ccc(C#CCCO)cc43)[C@@H](C(=O)NC[C@H](O)c3ccccc3)[C@H]12 | 1.69 | 1.93 | 1.51 | -0.393 (inactive) | 0.428 | -0.0642 | 0.249 | 1.35 | 0.172 | 1.41 | 1.49 | -0.871 | -0.274 | 2.34 | 0.953 | 0.489 | -0.212 | 2.45 | 2.7 | 2.55
